Test results from PubChem BioAssay (EPA / NIEHS).
Records with an inconclusive call do not appear. The source made the active and inactive calls. Rule for the calls: active = hit-call score of the fitted dose curve at least 0.9, where 1 is the maximum; inconclusive = response in the unintended direction; inactive = score below 0.9.

Assay: STM_H9_NormalizedViability: Cytotoxicity Assessment at 120 hours in the Stemina devTOX quickPredict H9 human embryonic stem cell (hESC)-based Assay (AID 2283784)
Procedure: STM_H9_viability utilizes undifferentiated H9 cells to measure cell viability.STM_H9_NormalizedViability is a component calculated in the STM_H9_viability assay. It measures cell viability using background corrected relative fluorescence units (RFU) value from the CellTiterFluor Assay normalized to the value of the 0.1% DMSO neutral control treatment (by 96-well plate)Data from the assay component STM_H9_Viability was analyzed at the assay endpoint STM_H9_Viability_Norm in the positive analysis fitting direction relative to DMSO as the negative control and baseline of activity. Using a type of viability reporter, loss-of-signal activity can be used to understand viability.
H9 hESCs maintained in a pluripotent state were exposed to test compound for 72h with chemical replenishment with media replacement every 24h. Cell-conditioned media from the final 24-h treatment period was collected for analysis of the targeted biomarker, and cell viability of the corresponding cell layer was assessed. The chemical library was tested in blinded fashion. Each test plate included 1uM Methotrexate (MTX; Selleck Chemicals, Houston, Texas) as a positive reference, 5 nM MTX as a negative reference, 0.1% DMSO as the neutral (vehicle) control, and sample-level media blanks.H9 cell-conditioned media from the final 24-h treatment period was collected for analysis of the targeted biomarker and cell viability was measured from the corresponding cell layer. Cell viability was measured using the CellTiter-Fluor assay (Promega, Madison, Wisconsin) based on proteolytic cleavage of a substrate to fluorescent signal proportional to the number of living cells. The cell viability Relative Fluorescence Unit (RFU) was background corrected and normalized to mean RFU of the neutral control (0.1% DMSO). The collected H9-cell-conditioned media samples were processed for targeted biomarker analysis as described (Palmer et al., 2013). Briefly, spent media samples were deproteinized (40% acetonitrile) and processed for UPLC-HRMS. Data acquisition was performed using 4 separate UPLC-HRMS systems, consisting of an Agilent 1290 Infinity LC system (Agilent Technologies) interfaced with an Agilent high-resolution mass spectrometer (models G6520A, G6520B, G6530A, and G6224A). A Waters Acquity UPLC BEH Amide column (2.1mm x 50mm, 1.7lm particle size; Waters, Milford, Massachusetts) maintained at 40C was applied for separation of metabolites using a 6.5min solvent gradient with 0.1% formic acid in water and 0.1% formic acid in acetonitrile (1.0ml/min flow rate). Data were acquired using MassHunter Acquisition software (version B 04.00, Agilent Technologies). The extracted ion chromatogram (EIC) areas for ORN, CYSS, and their respective spike-in C13-standards were determined using the Agilent MassHunter Quantitative Analysis software, version B.05.00 or newer (Agilent Technologies), and data were normalized as described in Palmer et al. (2017).

Row | Compound | AC50 | outcome
1 | COc1ccc2c(c1)c(CC(=O)O)c(C)n2C(=O)c1ccc(Cl)cc1 | 78.1 µM (active) | 
2 | Cc1oc(-c2ccccc2)nc1CCOc1cccc2c1ccn2CCC(=O)O |  | inactive
3 | O=c1c(O)c(-c2ccc(O)c(O)c2)oc2cc(O)cc(O)c12 |  | inactive
4 | O=c1[nH]cc(F)c(=O)[nH]1 | 3.17 µM (active) | 
5 | Nc1ccccc1N | 2.01 µM (active) | 
6 | CCCCc1ccc2c(n1)[C@@H](c1ccc(OC)cc1C[C@H](C)C(=O)O)[C@H](C(=O)O)[C@H]2c1ccc2c(c1)OCO2 |  | inactive
7 | CCCc1cc(=O)[nH]c(=S)[nH]1 |  | inactive
8 | CC(CO)OC(C)CO (stereo unspecified) (tested in a mixture with another compound) |  | inactive
9 | CN1CCN(Cc2cc(-c3ccc4[nH]c(=O)oc4c3)co2)[C@@H](c2ccc(F)cc2)C1 |  | inactive
10 | OC[C@@H](O)[C@@H](O)[C@H](O)[C@H](O)CO |  | inactive
11 | Cc1nc(-c2ccc3c(c2)CCN(CCC2CCC(NC(=O)/C=C/c4ccc(F)cc4)CC2)CC3)no1 (stereo unspecified) |  | inactive
12 | CCCCC(CC)COC(=O)CC(C(=O)OCC(CC)CCCC)S(=O)(=O)O (stereo unspecified) |  | inactive
13 | COC(=O)c1ccc(O)cc1 |  | inactive
14 | COCCOCCOC |  | inactive
15 | Cc1cccc(Nc2cc(Cl)nc(SCC(=O)O)n2)c1C |  | inactive
16 | Oc1ccc2ccccc2c1N=Nc1ccccc1 | 0.992 µM (active) | 
17 | C=CCOC(=O)c1ccccc1C(=O)OCC=C |  | inactive
18 | Cc1cc(NC(=O)C(=O)O)cc(C)c1Oc1ccc(O)c2c1CCC2 |  | inactive
19 | COc1ccc(S(=O)(=O)N2C(=O)[C@@](c3ccccc3OC)(N3C[C@H](O)C[C@H]3C(=O)N(C)C)c3cc(Cl)ccc32)c(OC)c1 |  | inactive
20 | Cc1c(C(=O)O)c(O)cc2c1C(=O)c1c(O)c([C@@H]3O[C@H](CO)[C@@H](O)[C@H](O)[C@H]3O)c(O)c(O)c1C2=O |  | inactive
21 | CC1=C(/C=C/C(C)=C/C=C/C(C)=C/CO)C(C)(C)CCC1 |  | inactive
